The record followed here is PubChem BioAssay (NCI).

Molecules are shown by their SMILES. Compounds without any hit were thinned out: in the full panel of roughly 83,000, 20% have a hit.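 Single-concentration screen, 48 h exposure, 96-well plates. Endpoint: percent growth. Below 10 = active.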 The source made the active and inactive calls.

For the experiment, the system named is SK-OV-3 ovarian. As to the kind of experiment: NCI-60 one-dose screen, 48 h (100 = growth as untreated, 0 = no growth, -100 = all killed). The note with it: 10 µM unless noted.
In the case of `O=[N+]([O-])c1cc([N+](=O)[O-])c(NN=C(c2ccc(O)cc2)c2ccc(O)cc2)cc1Cl`, the growth is 99.5% (inactive). Consider `Cc1cc(SC#N)ncn1`, for which the growth is 105% (inactive).

Turning to `O=C(N/N=C/c1c(Cl)cccc1Cl)c1cccc(Nc2ccnc(C(F)(F)F)c2)c1`, the growth was 102% (inactive). Turning to `O=[N+]([O-])c1cc([N+](=O)[O-])c(C(F)(F)F)cc1NN=C(c1ccc(O)cc1)c1ccc(O)cc1`, the growth is -23.1% (active). `N/C(=N\c1nc2ccccc2[nH]1)NC(=O)Cc1cccc2ccccc12`: the growth was 92.5% (inactive). Under `CCN(CC)CCCC(C)Nc1ccnc2cc(Cl)c(SCc3ccccc3)cc12` (stereo not drawn) stands -43.1% (active); under `O=C(Oc1ccc(Cl)cc1[N+](=O)[O-])Oc1ccc(Cl)cc1[N+](=O)[O-]`, 120% (inactive). With `C[C@@H](NC(=O)[C@@H](CC(=O)N1CCC(N2CCCCC2)CC1)N1C(=O)[C@@H](N2C(=O)OC[C@@H]2c2ccccc2)[C@H]1/C=C/c1cccc(Cl)c1)c1ccccc1` the figure was 86.7% (inactive); with `COc1ccc2c3ccnc(C(F)(F)F)c3n(CCCCN)c2c1`, 53.3% (inactive); with `CCOC(=O)c1c[nH]c2cc(OCC3CC3)c(OCC3CC3)cc2c1=O`, 110% (inactive). As for `COc1ccc(-c2nc3ccccn3c2/C=C/C(=O)c2cc(OC)c(OC)c(OC)c2)cc1OC`, the growth is 6.61% (active).

Regarding `NC(=S)Cc1ccccc1`, the growth is 103% (inactive).

In the case of `CC(C)C1=NOC(=O)C1=Cc1cn(-c2ccccc2)nc1-c1cccc([N+](=O)[O-])c1`, the growth was 117% (inactive). Turning to `O=c1c2c3c(sc2n2cnnc2n1Cc1ccccc1)CCCC3`, the growth is 106% (inactive). For the compound `COc1cc(C)cc2oc3oc(=O)c(C(=O)c4cc5cc(Br)ccc5o4)cc3c(=O)c12`, the growth is 114% (inactive).

Turning to `COc1ccc(OC)c([N+](=O)[O-])c1C(=O)CNC(C)=O`, the growth was 105% (inactive).

`COc1cc(C(=O)/C=C/c2c(-c3ccc(F)cc3)nc3sccn23)cc(OC)c1OC`: the growth was 47.4% (inactive). Under `CC(C)c1ccc(C(=O)Nc2nc3ccc(O)cc3s2)cc1` stands 89.2% (inactive). `C=C(C)C1CCC2(C(=O)O)CCC3(C)C(CCC4C5(C)CCC(OC(=O)NCc6ccccc6)C(C)(C)C5CCC43C)C12` (stereo not drawn): the growth is 68.9% (inactive).

Turning to `CCOC(=O)c1ccc2nc(-c3c(C)nn(-c4ccccc4)c3N3CCOCC3)[nH]c2c1`, the growth was 95.3% (inactive). With `Nc1nc(SCc2cccc([N+](=O)[O-])c2)c2[nH]cnc2n1` the figure was 109% (inactive); with `COc1ccc2nc3c(cc2c1)C(=O)CC(c1ccccc1)C3` (stereo not drawn), 52.2% (inactive); with `CCCC[C@@H](C=O)NC(=O)[C@H](CC(C)C)NC(=O)[C@H](CC(C)C)NC(=O)OCc1ccccc1`, 38.2% (inactive). On to `O=C(N/N=C/c1ccc([N+](=O)[O-])cc1)c1ccc(Br)o1`, for which the growth was 79.3% (inactive). With `NC1=NC(=O)NC1(c1ccccc1)c1ccccc1` the figure was 92.7% (inactive).

On to `CSc1nc2sc3cc(Cl)c(Cl)cc3n2c(=N)c1C#N`, for which the growth was 89.3% (inactive). With `Cn1c(=O)c(C#N)c(-c2ccco2)n2c(S(=O)(=O)Cc3ccccc3)nnc12` the figure was 111% (inactive). Take `Nc1ccc2c(c1)Cc1cc(NC(=O)C(F)(F)F)ccc1-2`: the growth is 89.8% (inactive). With `NC(=O)c1c(NC(=O)COC(=O)Cc2ccccc2F)sc2c1CCC2` the figure was 104% (inactive); with `Cc1cccc([N+](=O)[O-])c1I`, 115% (inactive).

Regarding `COc1ccc2nc3ccccc3c(NCCNCCO)c2c1`, the growth was 16.5% (inactive). For `Cc1cc(NN=C(c2ccc(O)cc2)c2ccc(O)cc2)c([N+](=O)[O-])cc1[N+](=O)[O-]`, the growth is 73.5% (inactive).

Regarding `N#Cc1c(Cl)nc(SCC2CO2)nc1-c1ccccc1` (stereo not drawn), the growth is 70.2% (inactive). Under `CCCCCCCCCCCCCCNC(=O)Nc1ccc(Cl)c(Cl)c1` stands 73% (inactive); under `O=C1NC(=O)c2cc([N+](=O)[O-])cc3cccc1c23`, 106% (inactive). With `CCN(CC)CCSC(=O)C(O)(c1ccccc1)C1CCCC1` (stereo not drawn) the figure was 113% (inactive); with `CCC(Br)(CC)C(=O)c1ccc(OCC(=O)O)c(Cl)c1Cl`, 94.3% (inactive); with `COc1ccc(C2CC(c3cc(OC)c(OC)c(OC)c3)=NN2C(C)=O)cc1OCC(=O)Nc1nc2ccc(C(F)(F)F)cc2s1` (stereo not drawn), 97% (inactive).
